# From PubChem BioAssay AID2685 (National Center for Advancing Translational Sciences (NCATS), 2010)
# In all, about 320,000 compounds went through this assay and about 2,100 (0.66%) were called active. Inconclusive results (about 53%) are left out. Calls come from the whole dose curve; as a rule, active = well fitted inhibition curve with a large enough effect in the signal ratio, with a control signal flat (not every such curve was filed as active); inconclusive = small, poorly fitted or top-dose-only effect, or effect the other way, or a change in a side signal; inactive = flat fitted curve, though single readings scatter; the % refers to the signal ratio. For the sample, actives were picked, then their nearest neighbours and some compounds at random.
# Experiment: qHTS Assay for Lipid Storage Modulators in Drosophila S3 Cells;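 for cell number change: cells counted by Cell Tracker Red CMTPX staining in the red channel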; for lipid storage change, negative = inhibition: % is set by controls: 0 for no effect and ±100 for the full control effect
# Conditions: BODIPY lipid droplet fluorescence, 18-24 h, cells fed with added oleic acid; cell number change: measured here: cell count max response; series mostly up to 46.1 µM; lipid storage change, negative = inhibition: at the top concentration
# In short: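 Laser-scanning cytometry quantifies lipid droplet accumulation (500–530 nm total intensity; droplet/cell object ratio) in oleic acid-fed (400 uM added) Drosophila S3 cells treated with a concentration series. 20 uM Triacsin C defined 100% inhibition.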
# Potency is the fitted concentration of half-maximal effect.
Structure (SMILES),"lipid storage change, negative = inhibition",cell number change,Potency,outcome
O=C(Cn1nc2ccccc2n1)N/N=C/c1ccc(F)cc1,14.4% (inactive),-8.94%,,
CC(=O)NC1(C(F)(F)F)C(=O)Nc2c1c(=O)n(C)c(=O)n2C (stereo not given),-1.58% (inactive),-13.1%,,
CCOC(=O)C1CCN(c2ccc([N+](=O)[O-])cc2)CC1,-22.6% (inactive),-12%,,
COc1ccc(NC(=O)Nc2nnc(-c3cccs3)s2)cc1,10.9% (inactive),-11.4%,,
O=C(CNC(=O)c1ccco1)N=Nc1c(O)[nH]c2ccc(Br)cc12,-20.8% (inactive),-9.17%,,
CCOc1ccc2ccccc2c1/C=N\NC(=O)c1ccc([N+](=O)[O-])cc1,,-16.1%,6.51 µM (active),
O=C(NC1CCCC1)C(c1ccccc1)N(Cc1cccnc1)C(=O)Cc1cccs1 (stereo not given),17.7% (inactive),-1.03%,,
COc1ccc(CC(=O)NCC2COc3ccccc3O2)cc1 (stereo not given),-7.76% (inactive),0.718%,,
COc1ccc(OC)c(S(=O)(=O)N2CCN(c3ccccn3)CC2)c1,-23.4% (inactive),-24%,,
COC(=O)COc1ccc(S(=O)(=O)N2CCc3ccccc3C2)cc1,,22.6%,7.31 µM (active),
COc1cccc(C2CC(C(F)(F)F)n3ncc(C(=O)O)c3N2)c1 (stereo not given),7.32% (inactive),-3.05%,,
CCCCC1C2C(=O)N(c3ccc(C)cc3)C(=O)C2ON1c1ccccc1 (stereo not given),0.528% (inactive),7.09%,,
CC(=O)c1c(C)[nH]c(C(=O)Nc2ccc3c(c2)OCCO3)c1C,,-13.3%,,inactive
Cc1ccc(CN2CCN(C(=O)c3ccco3)CC2)cc1,-4.76% (inactive),11.8%,,
COC(=O)c1ccc(OC(=O)c2ccccn2)cc1,-5.28% (inactive),10.3%,,
Clc1ccccc1-c1ncnc2ccc(Br)cc12,-0.0835% (inactive),-18.5%,,
Cc1cc(=O)n2nc(N3CCC(C(=O)N4CCN(c5ccccc5)CC4)CC3)sc2n1,,,,inactive
O=C(/C=C\c1ccc(-c2cccc([N+](=O)[O-])c2)o1)N1CCOCC1,,1.96%,,inactive
O=C(Nc1ccc(N2CCOCC2)cc1)C1CC1,11.2% (inactive),20.3%,,
COc1cc(NC2c3ccccc3C(=O)N2c2ccc(C)cn2)cc(OC)c1OC (stereo not given),1.47% (inactive),9.33%,,

Structure (SMILES),"lipid storage change, negative = inhibition",cell number change,Potency,outcome
Cc1nc2ccccc2n1CCOc1ccc(F)cc1,9.98% (inactive),-21.4%,,
CCCN(C(=O)/C=C/c1nc2ccccc2s1)C1CCS(=O)(=O)C1 (stereo not given),-2.18% (inactive),10.5%,,
COc1ccc(C2=NN(C(=O)CSc3ncccn3)C(c3ccc(OC)cc3)C2)cc1 (stereo not given),-17.9% (inactive),-13.6%,,
COc1ccc(NC(=O)C(CC(C)C)NC(=O)C2CCCCC2)c(OC)c1 (stereo not given),-6.75% (inactive),-5.85%,,
N#Cc1nc(-c2cccc3ccccc23)oc1NCC#CCOC(=O)c1cccs1,,-10.2%,14.6 µM (active),
C=CCN(C(=O)c1oc2c(Cl)cc(C)cc2c1C)C1CCS(=O)(=O)C1 (stereo not given),,7.31%,20.6 µM (active),
Cc1ccc(NC(=O)CCN2C(=O)C3C4CCC(C4)C3C2=O)cc1[N+](=O)[O-] (stereo not given),2.12% (inactive),-0.215%,,
O=C(NCCN1C(=O)S/C(=C/c2cccnc2)C1=O)c1cccs1,,-5.78%,2.31 µM (active),
COc1cccc(C(c2c(NC(=O)c3ccco3)sc(C)c2C)N2CCOCC2)c1 (stereo not given),,-13.8%,20.6 µM (active),
COc1ccc(CCN(Cc2cc3ccc(C)cc3[nH]c2=O)C(C)=O)cc1OC,19.7% (inactive),,,
COc1ccc(-c2cc(-c3ccccc3)nc(SCC(=O)Nc3nccs3)c2C#N)cc1,11.7% (inactive),6.74%,,
CCc1ccc(C(=O)COC(=O)CNC(=O)CNC(=O)Cc2ccccc2)cc1,-8.25% (inactive),-4.14%,,
c1cncc(-c2cn(C[C@H]3CC[C@@H]([C@@H]4CC[C@H](Cn5cc(-c6cccnc6)nn5)O4)O3)nn2)c1,,9.88%,14.6 µM (active),
COc1ccc(NC(=O)C2C3C=CC4(O3)C2C(=O)N(CCN2CCCCC2)C4C(=O)NC2CCCC(C)C2C)cc1 (stereo not given),,27%,0.92 µM (active),
Cc1nn(C)c(Cl)c1CN1CCN(CCC(C)C)C(CCO)C1 (stereo not given),-10.1% (inactive),11.3%,,
COc1ccc2c(c1OC)C(=O)NC(C)=C(C(=O)OC(C)(C)C)C2O (stereo not given),,0.147%,14.6 µM (active),
Cc1cccc(N(Cc2cc(=O)[nH]c3ccccc23)C(=O)C(C)C)c1,-11.5% (inactive),-7.9%,,
Cn1cc(/C=C/c2cc[n+](C)cc2)c2cc(F)ccc21,,5.37%,25.9 µM (active),
CC(NC(=O)CN(C1CCCCC1)S(C)(=O)=O)c1ccccc1 (stereo not given),-21.2% (inactive),-4.99%,,
CS(=O)(=O)N1N=C(c2ccccc2)CC1c1cccs1 (stereo not given),,-4.84%,,inactive

Structure (SMILES),"lipid storage change, negative = inhibition",cell number change,Potency,outcome
COc1cccc(C(=O)COC(=O)C(C)N2C(=O)c3ccccc3C2=O)c1 (stereo not given),2.36% (inactive),8.05%,,
Cc1ccc(-c2ccc3nnc(SCC(=O)NCC4CCCO4)n3n2)cc1 (stereo not given),-0.391% (inactive),7.62%,,
Cc1nonc1C(=O)N/N=C/c1cc2c(cc1Br)OCO2,-3.58% (inactive),13%,,
COc1ccc(OCC(O)CN2CCCCCC2)cc1 (stereo not given),-0.764% (inactive),9.25%,,
CC(=O)Nc1ccc(C(=O)OC2CCOC2=O)cc1 (stereo not given),-5.88% (inactive),3.14%,,
COc1ccccc1CNC(=O)c1oc2ccc(S(=O)(=O)N3CCCC3)cc2c1C,-29.2% (inactive),,,
O=[N+]([O-])c1ccc(/C=N/N=C/c2ccc([N+](=O)[O-])o2)o1,,21.7%,,inactive
Cc1nc(CS(=O)c2ccc(Cl)cc2)cc(N2CCOCC2)n1 (stereo not given),,-22.4%,,inactive
COc1ccc(CCNC(=O)Cn2cccc2C(=O)c2ccccc2)cc1OC,,-21.4%,25.9 µM (active),
Cc1ccc(NC2CCCN(C(=O)CN3C(=O)c4ccccc4C3=O)C2)cc1C (stereo not given),18.6% (inactive),5.05%,,
COc1ccc2c3n(nc2c1)CCN=C3c1ccc(Cl)cc1,18.2% (inactive),28.7%,,
CS(=O)(=O)Nc1cccc(C2=NN(S(=O)(=O)c3ccccc3)C(c3ccco3)C2)c1 (stereo not given),,-5.75%,,inactive
COc1ccc(C(=O)/C=C/c2ccccc2)c(OC)c1,-0.419% (inactive),16.5%,,
COc1cccc(C2/C(=C(\O)c3ccc4c(c3)OCCO4)C(=O)C(=O)N2CCN(C)C)c1 (stereo not given),10.2% (inactive),-19.5%,,
CCC(C)NCCCOc1cc(Cl)ccc1Cl (stereo not given),0.912% (inactive),12.7%,,
CCc1ccc(NC(=O)c2cc(C)nn2-c2ccccc2)cc1,9.85% (inactive),2.41%,,
Cc1ccnc2nc(C(=O)OCC(=O)N(CC(C)C)C3CCS(=O)(=O)C3)nn12 (stereo not given),9.53% (inactive),2.08%,,
O=C(NS(=O)(=O)Oc1cccc(Cl)c1Cl)OC[C@@H]1CCCN2CCCCC12 (stereo not given in full),,-10.2%,,inactive
CCOC(=O)c1cccc(N2C(N)=NC(N)=NC2(C)C)c1,1.48% (inactive),6.64%,,
